Data as given in PubChem BioAssay (NCI).
The panel holds about 79,000 compounds, 15% with a hit somewhere; the sample as a whole holds those more often. Rule as the data show it: active = growth inhibition above about 70%; inactive = the rest.

Key:
[1] = NCI Yeast Anticancer Drug Screen. Data for the rad50 strain (AID 155);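 also: 0% = growth of vehicle-only cultures of the same strain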; conditions: S. cerevisiae rad50 strain growth inhibition; at 50.0 µM; active compounds read high
Procedure, shortened: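 Vehicle-treated cultures provide the reference for the growth inhibition reported for compound-exposed, repair-deficient yeast.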

[2] = NCI Yeast Anticancer Drug Screen. Data for the mec2-1 strain (AID 157); conditions: S. cerevisiae mec2-1 strain, at 50.0 µM, active compounds read high
Procedure, shortened: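 Using mec2-1 yeast: add compound, measure growth, express inhibition versus vehicle-treated cultures.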

[3] = NCI Yeast Anticancer Drug Screen. Data for the sgs1 mgt1 strain (AID 161);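 also: 0% = growth of cultures given vehicle only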; conditions: S. cerevisiae sgs1 mgt1 strain, at 50.0 µM, active compounds read high
Procedure, shortened: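 This yeast growth screen uses a strain with defined DNA-repair lesions; compound-treated growth is compared with vehicle-treated growth.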

[4] = NCI Yeast Anticancer Drug Screen. Data for the cln2 rad14 strain (AID 165);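 also: 0% = growth equal to vehicle treated cultures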; conditions: S. cerevisiae cln2 rad14 strain, at 50.0 µM, active compounds read high
Procedure, shortened: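 Yeast strain cln2 rad14, bearing defects in cell cycle control and DNA repair, serves as the test system; values reflect growth inhibition compared with vehicle.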

[5] = NCI Yeast Anticancer Drug Screen. Data for the bub3 strain (AID 167); conditions: S. cerevisiae bub3 mutant strain, at 50.0 µM, active compounds read high
Procedure, shortened: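 Mutant yeast screening strain plus compound; vehicle-treated cultures serve as the 0% inhibition reference.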

[6] = NCI Yeast Anticancer Drug Screen. Data for the mlh1 rad18 strain (AID 175); conditions: S. cerevisiae mlh1 rad18 strain growth inhibition; at 50.0 µM; active compounds read high
Procedure, shortened: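 Steps: expose repair-defective yeast to compound; measure growth; express inhibition against vehicle-treated controls.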

Measured: growth inhibition

O=[N+]([O-])c1cccc(C(Cl)Cl)c1
inactive: [1] 30.5% | [2] -4.7% | [3] 22.4% | [4] 22.1% | [5] 12.1% | [6] -2.25%

CCC(C)(Cl)c1ccccc1 (configuration not stated)
inactive: [1] -11.7% | [2] -21.6% | [3] -13.6% | [4] -0.4% | [5] -21.4% | [6] -14.1%

C[Si](C)(C)[C@@]1([Se]c2ccccc2)CC[C@@H]1C(=O)c1ccccc1
inactive: [1] -11.6% | [2] -26.4% | [3] -26.4% | [4] -18.2% | [5] -27.4% | [6] -23.9%

CCOP(=O)(OCC)Oc1c(Cl)c(Cl)c(O)c(Cl)c1Cl
inactive: [1] -23.1% | [2] -15.7% | [3] 4.2% | [4] -17.6% | [5] 6.4% | [6] -8.5%

O=[N+]([O-])c1ccc(P(=O)(O)O)cc1
inactive: [1] -7.5% | [2] -27.7% | [3] 0.3% | [4] -22.4% | [5] 2.85% | [6] 10.4%

O=C1NC(=S)NC(=O)C1=Cc1ccncc1
inactive: [1] -19% | [2] -46.9% | [3] -7.7% | [4] 9.55% | [5] -26.9% | [6] -10.3%

CC1CN=C(NCc2ccccc2)S1 (configuration not stated)
inactive: [1] -33.2% | [2] 16.6% | [3] -33.5% | [4] 21.9% | [5] -1.05% | [6] -6.6%

CCP(c1ccccc1)c1ccccc1
inactive: [1] -0.4% | [2] 12.4% | [3] 13.1% | [4] 0.95% | [5] -40.8% | [6] -12%

CCOP(=O)(OCC)OP(=O)(OCC)OCC
inactive: [1] -9.35% | [2] -29.6% | [3] -42.7% | [4] -10.1% | [5] -49.4% | [6] -13.4%

COc1ccc(CCN2CCOCC2)cc1
inactive: [1] 31.9% | [2] 2.15% | [3] 47.8% | [4] 9.25% | [5] 34% | [6] 34.2%

O=C(COc1ccc(Cl)c(Cl)c1)Nc1ccccc1S(=O)(=O)F
inactive: [1] 27.6% | [2] -5.35% | [3] -3.8% | [4] 21.6% | [5] 5.15% | [6] 21.4%

CCOC(=S)S.[Ag]
inactive: [1] 1.6% | [2] -17.4% | [3] -2.05% | [4] -31.6% | [5] -15.2% | [6] 14.4%

O=C1CN=C(c2ccccc2)c2ccncc2N1
inactive: [1] 4.15% | [2] 4.5% | [3] 12.6% | [4] 19.1% | [5] 5.35% | [6] 28.6%

CC1CN=C(Nc2ccc(F)cc2F)S1 (configuration not stated)
inactive: [1] -9.1% | [2] -8.6% | [3] -65.7% | [4] -24.4% | [5] 12.5% | [6] -36.6%

NC1CN2CCC1CC2 (configuration not stated)
inactive: [1] 9.35% | [2] -7.65% | [3] -14.6% | [4] 11.8% | [5] -8.55% | [6] 1.15%

C/C=C/C(C)C1(CCC)C(=O)NC(=O)NC1=O (configuration not stated)
inactive: [1] 0.35% | [2] 2.6% | [3] -3.8% | [4] -37.2% | [5] 8.5% | [6] -3.8%

O=C(NN=C1CCN(Cc2ccccc2)CC1)C(O)(c1ccccc1)c1ccccc1
inactive: [1] -13.6% | [2] -5.5% | [3] 13.8% | [4] -8.5% | [5] -14% | [6] -0.65%

Clc1cccc2nncc(N3CC3)c12
inactive: [1] 2% | [2] 23.6% | [3] -17.2% | [4] -6.2% | [5] -9.05% | [6] 9.25%

CCCC/C=C(/C)C1(CC)C(=O)NC(=O)NC1=O
inactive: [1] 5.05% | [2] 14.2% | [3] -2% | [4] -28.1% | [5] -7.3% | [6] 4.6%

O=C1c2ccccc2C(=O)N1N1CC1c1ccccc1 (configuration not stated)
inactive: [1] -8.2% | [2] -36.1% | [3] 8.1% | [4] 18.2% | [5] 6.5% | [6] -1%

CN1CCC(O)(c2ccccc2)C(c2ccccc2)C1 (configuration not stated)
inactive: [1] 0.25% | [2] 1.05% | [3] -8.45% | [4] 0.4% | [5] 0.6% | [6] -0.05%

Oc1cccc(Cl)c1
inactive: [1] -3.15% | [2] -30.1% | [3] 4.75% | [4] 6.1% | [5] -2.45% | [6] 8.3%
